From PubChem
In the library only some 4.1% were active in any assay of this set; here they are far more common.
Peg3 promoter: Peg3 promoter activity inhibition; inhibition, % at 20 µM; 360,000 compounds, 1.7% hits; HeLa PEG-Prom luciferase reporter, luminescence, overnight;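 active = inhibition of at least 50% at 20 µM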
LMP1 NFkB inh: reduces LMP1-driven NF-kappaB luciferase signal; inhibition, % at 12.5 µM; 350,000 compounds, 0.69% hits; LMP1-induced NF-kappaB luciferase reporter cells, luminescence; AID 504558; in the data active = inhibition above about 41%
TWEAK Fn14 block: inhibitors of TWEAK-Fn14 interaction signaling. AID 1159606. TWEAK-stimulated Fn14 reporter cells, luciferase luminescence, 8 h. inhibition, % at 10 µM. 360,000 compounds, 2% hits; in the data active = inhibition above about 50%
TROY NFkB inh: blocks TROY-dependent signaling in reporter cells | Q293 LMP1-TROYcd NF-kB luciferase reporter, 4 h | inhibition, % at 10 µM | 360,000 compounds, 0.98% hits;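 active = compounds whose plate-normalised and pattern-corrected inhibition of the luciferase reporter signal at the single screening dose is 50% or more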
Shn3 3UTR inh: Schnurri-3 reporter inhibition in Clone20 osteoblasts. AID 588674. Clone20 osteoblast Shn3 3'UTR firefly luciferase, 24 h. inhibition, % at 12.5 µM. 360,000 compounds, 0.52% hits;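 active = mean inhibition of at least 75% with every replicate also reaching 75%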
TRPM1 prom inh: inhibitors of MITF-driven TRPM1 promoter in melanoma cells; 330,000 compounds, 0.83% hits; SK-MEL-5 TRPM1 promoter luciferase, 24 h; AID 488899; inhibition, % at 12.5 µM;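 active = mean inhibition across replicates of 60% or more, whatever share of single replicates reaches that level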
Large screens that a line does not name were inactive.

CSc1sc(C#N)c2c1/C(=N\O)CCC2	none
Cc1cccc(-c2ccc3[nH]c4c(c3c2)CCN2C[C@@H]([C@H](C)O)[C@@H](N(C)C(=O)Nc3ccc(F)cc3)C[C@@H]42)c1	Peg3 promoter 100 (no result: TRPM1 prom inh)
CCc1nnc(NC(=O)c2cc3c(s2)CCCCC3)s1	none
Cc1nc(-c2coc3cc(O)c(C)cc3c2=O)cs1	TWEAK Fn14 block 65.3
CCn1nc(C(C)C)cc1C(=O)N1CCCC(CO)(Cc2ccc(F)cc2F)C1 (configuration not stated)	none
COc1ccc(C2c3ccc4ccccc4c3Oc3ncn(CCN4CCOCC4)c(=N)c32)cc1OC (configuration not stated)	none
CCN=C1SC(CC(=O)NC2CCCCC2)C(=O)N1CC (configuration not stated)	none
N#CC(c1ccc(Cl)cc1)c1cccc(Cl)n1 (configuration not stated)	none
COc1ccc(-c2cc3c(=O)n(CC(=O)NCCCN4CCC(N5CCCCC5)CC4)ncn3n2)cc1	none
CCCCCCN1C[C@@H](n2cc(-c3ccc(F)cc3)nn2)[C@H](O)C[C@@H]1c1ccc(OC)cc1	Peg3 promoter 61 (no result: TRPM1 prom inh)
COc1cc(OC)cc(-n2nnnc2SCC(=O)NCc2ccc3c(c2)OCO3)c1	none
COc1cc(C(O)c2nc3ccccc3s2)cc(OC)c1OC (configuration not stated)	none
O=C(/C=C(/c1ccc(Cl)cc1)n1cncn1)c1ccccc1	none
O=c1[nH]c(CSc2ccccn2)nc2c1oc1ccccc12	TWEAK Fn14 block 65
COc1ccc2cc(-c3cc(C(=O)OCC(=O)Nc4c(C)n(C)n(-c5ccccc5)c4=O)c4ccccc4n3)ccc2c1	LMP1 NFkB inh 58, TWEAK Fn14 block 60
O=C(OCn1ncc(Br)c(Br)c1=O)c1ccccc1Cl	Peg3 promoter 106.1, TWEAK Fn14 block 97.2, TROY NFkB inh 80.2, Shn3 3UTR inh 96.7, TRPM1 prom inh 88.8
OC(CON=C1c2ccccc2-c2ccccc21)CN1CCNCC1 (configuration not stated)	Peg3 promoter 57
COc1cc(OC)c(/C=C2\SC(=O)N(CC(=O)Nc3ccccc3F)C2=O)c(OC)c1	LMP1 NFkB inh 44.0
C[C@H](O)[C@@H]1CN2CCc3c([nH]c4ccc(-c5ccc6c(c5)OCO6)cc34)[C@@H]2C[C@@H]1N(C)C(=O)Nc1cc(Cl)cc(Cl)c1	Peg3 promoter 67 (no result: TRPM1 prom inh)
CSC(=N/N=C(\N)c1cnccn1)SC	LMP1 NFkB inh 43
Cc1ccc(S(=O)(=O)N2CCN(C(=O)COC(=O)COc3ccc(Cl)cc3C)CC2)c(C)c1	none
C=CCNc1nc(N2CCOCC2)c(C#N)c2c1CN(C)CC2	Shn3 3UTR inh 97
COc1ccc(/C=C/c2cc(C(=O)O)c3ccccc3n2)cc1	LMP1 NFkB inh 80, TWEAK Fn14 block 77
CC(C)CCc1noc(CN(CC2CCC2)CC2CCCO2)n1 (configuration not stated)	none
COCc1nn2c(N)c(C#N)cnc2c1-c1ccccc1	Shn3 3UTR inh 95
CCC/C=N/NC(=O)C1COc2ccccc2O1 (configuration not stated)	none
CCC1CCCCN1S(=O)(=O)c1ccc(C(=O)Nc2nnc(C3CC3)o2)cc1 (configuration not stated)	none
Cc1sc2ncn(CC(=O)NCCCC(=O)N3CCN(Cc4ccc5c(c4)OCO5)CC3)c(=O)c2c1C	none
COc1ccccc1NS(=O)(=O)c1ccc(C(=O)NCCCn2ccnc2)cc1	none
Cc1ccc(C(=O)c2ccccc2C(=O)OCC(=O)N2C(C)CCCC2C)cc1 (configuration not stated)	none
O=C(CN1C(=O)/C(=C/c2ccccc2)SC1=S)N1CCN(CCc2ccccn2)CC1	Peg3 promoter 74.2
COc1ccc2nc(N=NC3=C(O)CC(C)(C)CC3=O)sc2c1	TRPM1 prom inh 63.6
Cc1c(CC(=O)NCCCC(=O)O)c(=O)oc2cc3c(cc12)CCC(C)(C)O3	TWEAK Fn14 block 81.1
CN(CC(=O)NCC1CCCO1)S(=O)(=O)c1ccc(Br)cc1 (configuration not stated)	none
O=C(CSc1nc2nc(-c3cccs3)cc(C(F)(F)F)c2c(=O)[nH]1)C(F)(F)F	none
Cc1cccc2sc(N(CCCN(C)C)C(=O)c3ccc(C(=O)c4ccccc4)cc3)nc12	Peg3 promoter 86
COc1cccc(-n2nnnc2SCC(=O)NCc2ccc3c(c2)OCO3)c1	TWEAK Fn14 block 81.0
O=C(O)c1ccc(C(=O)C(=O)c2ccccc2)cc1	none
CCCc1ccc(C(=O)NC(=O)c2ccccc2O)cc1	TWEAK Fn14 block 56.5
CC(=O)Nc1cccc(-c2cn3ccccc3n2)c1	none
Cc1cc(C(F)(F)F)nn1CC(=O)NNC(=S)Nc1ccc(F)cc1	none
COc1ccc(-n2c(=S)[nH]c3cc(C(=O)Nc4ccc(C)c(F)c4)ccc3c2=O)c(OC)c1	TWEAK Fn14 block 54
Cc1ccc2ccc(C#N)cc2c1O	none (no result: TRPM1 prom inh)
COc1ccc(N(CC(=O)Nc2ccc3c(c2)OCCO3)S(C)(=O)=O)c(OC)c1	TWEAK Fn14 block 61.5
COC(=O)c1cc2n(n1)CCN(Cc1ccc(C)cc1)C2=O	none
COc1ccc(/C=C/CN2CCN(Cc3ccccc3)C(CCO)C2)cc1 (configuration not stated)	LMP1 NFkB inh 51.2
O=C(Nc1ccncc1)c1ccc(Cl)c(S(=O)(=O)N2CCc3ccccc32)c1	TWEAK Fn14 block 78, Shn3 3UTR inh 89
Cc1ccccc1C(=O)Nc1ccc(-c2nc3ccc(C(=O)c4ccccc4)cc3[nH]2)cc1	TWEAK Fn14 block 70.3 (no result: TROY NFkB inh)
O=C(CCN1C(=O)C2CCCCC2C1=O)Nc1nc2c(F)cc(F)cc2s1 (configuration not stated)	none
C[C@@H](NC(=O)c1ncn2c1c(=O)[nH]c1cccnc12)c1ccccc1	none (no result: TRPM1 prom inh)
CCCN(CC(=O)Nc1ccccc1OC)C(=O)CN1C(=O)NC2(CCCCC2)C1=O	none
CCCCCCn1c2c(c(=N)c3c1CCC3)CCC2	LMP1 NFkB inh inconclusive, TROY NFkB inh 59.0, TRPM1 prom inh inconclusive
Cc1ccc(CS(=O)(=O)c2ccc(C(=O)N3CCCCC3)cc2[N+](=O)[O-])cc1	none
CCc1nc2c(oc3ccccc32)c(=O)[nH]1	none
Cc1ccc(S(=O)(=O)NC(CC(C)C)C(=O)Oc2ccc3c4c(c(=O)oc3c2)CCC4)cc1 (configuration not stated)	TROY NFkB inh 68.5
O=C(c1ccccc1)c1ccc(CN2C(=O)c3ccccc3C2=O)o1	none
Clc1ccc(C(c2nnnn2C2CCCC2)N2CCN(c3nc4ccccc4s3)CC2)cc1 (configuration not stated)	TWEAK Fn14 block 74, TROY NFkB inh 59
CCN1CCN(Cc2ccc(NC(=O)c3ccc(C)c(/C=C/c4cnc(Nc5cc(N6CCNCC6)nc(C)n5)cn4)c3)cc2C(F)(F)F)CC1	Peg3 promoter 96, LMP1 NFkB inh 69, Shn3 3UTR inh 96, TRPM1 prom inh 98
O=C(c1ccc(S(=O)(=O)c2ccccc2Cl)c([N+](=O)[O-])c1)N1CCN(Cc2ccccc2)CC1	TWEAK Fn14 block 73.8, TRPM1 prom inh 76.1
